# Data reported in PubChem BioAssay (EPA / NIEHS).
# The source made the active and inactive calls. The calls were made as follows: active = hit-call score of the fitted dose curve at least 0.9, where 1 is the maximum; inactive = score below 0.9.
# Read-out: Bcl-2 (BAX) gene, BAX (gene 581)
# Assay: LTEA_HepaRG_BAX: Life Technologies and Expression Analysis (LTEA) Assay for Bcl-2 (BAX) gene using HepaRG (AID 2283470)
# Conditions: mRNA level, 48 h; actives raise or lower the signal
# Method: LTEA_HepaRG is a cell based, multiplexed-readout assay that uses HepaRG, a human liver cell line, with measurements taken at 48 hours after chemical dosing on a 96-well plate.LTEA_HepaRG_BAX is one of 102 assay component(s) measured in the LTEA HepaRG cell culture assay. It is a marker of Cell proliferation, survival, death.Data from the assay component LTEA_HepaRG_BAX was analyzed into 1 endpoint. This assay endpoint, LTEA_HepaRG_BAX, was analyzed with bidirectional fitting relative to DMSO as the negative control and baseline of activity. Using a type of inducible reporter, measures of mRNA induction for gain or loss-of-signal activity can be used to understand regulation of transcription factor activity. To generalize the intended target to other relatable targets, this assay endpoint is annotated to the cell cycle intended target family, where the subfamily is Cell proliferation, survival, death.
# A total of 1060 chemcials from the ToxCast library were tested in eight-point concentration-response experiments. Cell culture and cytotoxicity assays were conducted at Thermo Fisher Scientific's Custom Services facility (Madison, WI). A single lot of human HepaRG cells (Thermo Fisher Scientific, Frederick, MD) was used for the cell culture experiments. 96-well format collagen type I coated plates of human HepaRG cells were prepared using established methods. Briefly, cryopreserved HepaRG cells were thawed, plated at a density of approximately 100,000 cells/well in HepaRG Thaw, Plate, and General Purpose media (HPRG770, Thermo Fisher Scientific), and incubated for 48 hours. 0.5% DMSO was selected as vehicle control to balance the requisite need of DMSO in HepaRG cultures to maintain differentiation (for example, baseline metabolism, proportions of hepatocytes vs. cholangiocytes), while enabling further hepatic receptor pathway activation (for example, PXR and CAR) in response to chemical exposure. 48 hours after plating, the culture medium was replaced with HepaRG Serum-Free Incudtion Media. Cells were exposed to each test chemical in duplicate and maintained in CO2 incubators for another 48 hours. Chemical plates were thawed to room temperature and 200x concentrations of treatment groups were prepared. 8-point conentration-reponse curves were made with the highest exposure at 100 uM, followed by half-log dilutions, all in 0.5% DMSO. Each test plate contained variouse controls, induction positive controls (1mM phenobarbital), cytotoxicity positive controls ([…] aflatoxin B1), vehicle controls (0.5% DMSO), and total lysis controls (0.5% DMSO). Cell morphology images were taken using an Essen IncuCyte FLR automated microscope, with six 96-well plates imaged in about 24 minutes. Images were captured and exported and JPEG files. Spent culture media was transfered to black-well plates for the LDH assay, and remaining media was sorted at -80 C for later use. Cells were treated with RLT buffer and frozen until shipped for gene expression analysis. Total RNA was isolated from the cell suspension in 75 uL of Buffer RLT (Qiagen, Germantown, MD 20874) by Quintiles/Expression Analysis (Durham, NC) using a custom isolation procedure. Total RNA from each plate well was transferred to a preamplification plate. Fluidigm's 96.96 Dynamic ArrayTM (Fluidigm, Amsterdam, the Netherlands) technology was used for gene expression analyses by quantitative reverse transcription polymerase chain reaction (qRT-PCR, performed by Quintiles/Expression Analysis, Durham, NC)89. Standard TaqManTM Assays (Applied Biosystems/ThermoFisher Scientific, Foster City, CA) were used to assess the expression of 93 genes selected based on their selectivity and sensitivity to important hepatic receptors known to be modulated by environmental chemicals; importance in human hepatocyte functionality; and hepatotoxicity. […]
Structure (SMILES),outcome,AC50
CC(=O)[C@@]1(O)CC[C@H]2[C@@H]3CCC4=CC(=O)CC[C@]4(C)[C@H]3CC[C@@]21C,inactive,–
CCOCCOCCO,inactive,–
CC(C)(C)c1ccccc1,inactive,–
CCCCCCCC(=O)OC,inactive,–
CC(C)c1cccc(C(C)C)c1NC(=O)NS(=O)(=O)c1cc(C(C)(C)O)co1,inactive,–
Cc1cn([C@H]2C=C[C@@H](CO)O2)c(=O)[nH]c1=O,inactive,–
O=[Si]=O,inactive,–
C/C=C/C=C/C(=O)O,inactive,–
CCCCc1nc2cccnc2n1Cc1ccc(-c2ccccc2-c2nnn[nH]2)cc1,inactive,–
O=C(NS(=O)(=O)/C=C/c1cccs1)c1ccc(F)cc1Br,inactive,–
CC(=O)O,inactive,–
COc1ccc(OC(F)(F)F)cc1CN[C@H]1CCCN[C@H]1c1ccccc1,inactive,–
CCCCOC(=O)CCCCC(=O)OCCCC,inactive,–
CC(C)OC(=O)C(C)(C)Oc1ccc(C(=O)c2ccc(Cl)cc2)cc1,inactive,–
CC(=O)O[C@]1(C(C)=O)CC[C@H]2[C@@H]3C=C(Cl)C4=CC(=O)[C@@H]5C[C@@H]5[C@]4(C)[C@H]3CC[C@@]21C,–,50 µM (active)
COc1ccc(C(=O)Nc2nc3ccccc3c(NCc3ccccc3)c2C#N)cc1,inactive,–
O=C1O[C@H]([C@H](O)CO)C(O)=C1O,inactive,–
O=C(O)c1[nH]n(-c2ccc(S(=O)(=O)O)cc2)c(=O)c1N=Nc1ccc(S(=O)(=O)O)cc1,inactive,–
Cc1cc(Cc2ccc(N)c(C)c2)ccc1N,inactive,–
CSc1ccc(Oc2ccc(S(N)(=O)=O)cc2CN(C)C)cc1C,inactive,–

Structure (SMILES),outcome,AC50
Oc1ccccc1O,inactive,–
CC(COCC(C)OC(=O)c1ccccc1)OC(=O)c1ccccc1 (stereo not given),inactive,–
c1ccc2occc2c1,inactive,–
O=C(O)CC(O)(CC(=O)O)C(=O)O,inactive,–
CCCC(=O)O,inactive,–
CC(=O)OCC(COC(C)=O)OC(C)=O,inactive,–
CCN(CC)CCOc1ccc(C(=C(Cl)c2ccccc2)c2ccccc2)cc1,inactive,–
COC(=O)[C@H]1[C@H]2C[C@@H]3c4[nH]c5cc(OC)ccc5c4CCN3C[C@H]2C[C@@H](OC(=O)c2cc(OC)c(OC)c(OC)c2)[C@@H]1OC,inactive,–
C=CCc1ccc(OC)c(OC)c1,inactive,–
CCCCCCCCCC[N+](C)(C)[O-],inactive,–
O=NO,inactive,–
CC(C)c1cccc(C(C)C)c1,inactive,–
CCC(C)N(C)C(=O)c1cc2ccccc2c(-c2ccccc2Cl)n1 (stereo not given),inactive,–
CCCCC(CC)CO (stereo not given),inactive,–
CCCCCCC(C=O)=Cc1ccccc1,inactive,–
CN(C)C(=O)NC1(c2ccccc2)CCN(CCC[C@]2(c3ccc(Cl)c(Cl)c3)CCCN(C(=O)c3ccccc3)C2)CC1,–,19.6 µM (active)
CCc1nc(N)nc(N)c1-c1ccc(Cl)cc1,inactive,–
CN(C)CCCN1c2ccccc2Sc2ccc(Cl)cc21,inactive,–
Oc1ccc(O)cc1,inactive,–
O=Cc1ccccc1C=O,inactive,–
